For 10 compounds, Potency, activity, negative = cell killing and outcome results are on record in PubChem BioAssay (NCATS).

One test relates to UISO. Briefly: qHTS assay to identify novel small-molecules to repurpose for Merkel cell carcinoma treatment (AID 1296009). Also: nearly all actives have a fitted effect of over 60% in size. Also: potency is read from the fitted curve at half-maximal effect. Particulars: MCC and control cell lines, CellTiter-Glo viability, 72 h; series mostly up to 46 µM. Put shortly: (§1)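 Cells were incubated with compound for 72 hr at 37 degree celsius before CellTiter-Glo addition. Luminescence was normalized with no-cell wells as full cytotoxicity and DMSO as baseline.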
(qHTS replaces the single test concentration by a dilution series.)

For a further test, the system named is WaGa. The test is described as above. The following applies: MCC and control cell lines, CellTiter-Glo viability, 72 h; series mostly up to 46 µM. A digest of the protocol: as §1
(In general: Cellular ATP, detected with luciferase, serves as a proxy for viable cell number.)

The next test concerns C33A. Put plainly: Primary qHTS to identify gynecologic anti-cancer compounds using libraries of approved drugs and bioactive compounds (AID 1345084). Also: nearly all actives have a fitted effect of over 55% in size. Also: potency is read from the fitted curve at half-maximal effect. Particulars: Gynecologic cancer cell panel viability, ATPlite luminescence, 48 h; series mostly up to 57.5 µM. A digest of the protocol: (§2)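 Five-concentration response, 48 h; readout is ATP-driven luciferase luminescence.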
The next test concerns CAOV3. The test is described as above. Particulars: Gynecologic cancer cell panel viability, ATPlite luminescence, 48 h; series mostly up to 57.5 µM. Put shortly:
as §2

The subject of a further test is CASKI. Described as above. Particulars: Gynecologic cancer cell panel viability, ATPlite luminescence, 48 h; series mostly up to 57.5 µM. A digest of the protocol: as §2
A further test has as its system Es-2. The test is described as above. Particulars: Gynecologic cancer cell panel viability, ATPlite luminescence, 48 h; series mostly up to 57.5 µM. Put shortly: as §2
The next test deals with HeLa. Described as above. The following applies: Gynecologic cancer cell panel viability, ATPlite luminescence, 48 h; series mostly up to 57.5 µM. A digest of the protocol:
as §2

A further test relates to Hek293T. Described as above. Particulars: Gynecologic cancer cell panel viability, ATPlite luminescence, 48 h, control line for the selectivity index; series mostly up to 57.5 µM. A digest of the protocol:
as §2

The subject of another test is JEG-3. The description is as above. Particulars: Gynecologic cancer cell panel viability, ATPlite luminescence, 48 h; series mostly up to 57.5 µM. Put shortly:
as §2

A further test has as its system OV90. The description is as above. The following applies: Gynecologic cancer cell panel viability, ATPlite luminescence, 48 h; series mostly up to 57.5 µM. Put shortly:
as §2

For another test, the system named is PA-1. The test is described as above. The following applies: Gynecologic cancer cell panel viability, ATPlite luminescence, 48 h; series mostly up to 57.5 µM. A digest of the protocol:
as §2

Another test has as its system Tov-21-G. The description is as above. Particulars: Gynecologic cancer cell panel viability, ATPlite luminescence, 48 h; series mostly up to 57.5 µM. Put shortly:
as §2

The subject of the next test is Tov112D. Described as above. Particulars: Gynecologic cancer cell panel viability, ATPlite luminescence, 48 h; series mostly up to 57.5 µM. Put shortly:
as §2

Test [1] is described as follows: Drug repurposing screens with cells derived from glioblastoma tumor samples (AID 1345199). Also: nearly all actives have a fitted effect of over 40% in size. Also: potency is read from the fitted curve at half-maximal effect. As to activity, negative = cell killing: % is scaled to controls: 0 for no effect and ±100 for the full control effect. Particulars: GBM patient neurospheres viability, ATP luminescence, 48 h. Put shortly:
(§3)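 Four patient lines of CD133+ GBM neurospheres were screened at several concentrations; hits were retested in those lines plus three slower-growing GBM lines, using 48-hour treatment and ATP-based viability.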

The subject of another test is astro. The description is as above. Particulars: viability, ATP luminescence, 48 h; series mostly up to 45.9 µM. Put shortly: as §3
In another test the test system is SKOV3. Put plainly: Primary qHTS to identify gynecologic anti-cancer compounds using libraries of approved drugs and bioactive compounds (AID 1345084). Also: nearly all actives have a fitted effect of over 55% in size. Also: potency is read from the fitted curve at half-maximal effect. Particulars: Gynecologic cancer cell panel viability, ATPlite luminescence, 48 h; series mostly up to 57.5 µM. A digest of the protocol:
as §2

Test [2] in a line: qHTS assay to identify inhibitors of the type 1 interferon - major histocompatibility complex class I in skeletal muscle: Counter screen cell viability and HiBit confirmation (AID 1347412). Also: % is scaled to controls: 0 for no effect and ±100 for the full control effect; nearly all actives have a fitted effect of over 60% in size. Particulars: iHSKM muscle cells + IFN-b, HiBiT or CellTiter-Glo, 24 h; Potency: HiBiT; Viability, at 45.9 µM (top of the series). A digest of the protocol:
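CRISPR HLA-B*08:01-HiBit immortalized human myoblasts (C25cl48) stimulated with 4 ng/ml IFN-beta and compounds (12-point 1:3, top 46 uM final) for 24 h at 37 C. Duplicate plates read by HiBit lytic luminescence or CellTiter Glo ATP.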

Test [3] in a line: qHTS assay for small molecule activators of the human pregnane X receptor (PXR) signaling pathway (AID 720659; call rule not given here; also: 0% is about no effect). The following applies: DPX-2 HepG2 CYP3A4-luciferase, 24 h; series mostly up to 92.3 µM.
The mark [4] stands for this setting: at 46.1 µM (top of the series), tumour line C.

Where “and” joins values, the source holds several entries; their conditions need not be identical. Identical values can stand only once. Records with an inconclusive call do not appear. More than one record can exist for a structure, and the calls need not agree. Calls of active or inactive are those of the source. Unless noted, calls follow the shape of the dose curve; as a rule, active = well fitted curve in the direction sought with a large enough effect; inconclusive = small, poorly fitted or top-dose-only effect, or another doubt; inactive = no such curve, though single readings can be large; an effect the other way counts as inactive or inconclusive.

As to `NCCc1ccc(O)c(O)c1`, the Potency entry in the test on UISO is “inactive and 18.8 µM (active)”; with WaGa, 11.9 µM (active). Moreover, the Potency entry with C33A, in the test with CAOV3, with CASKI, in the test with Es-2, with HeLa and in the test with Hek293T was “inactive” throughout. For the same compound, the Potency entry in the test with JEG-3, with OV90, in the test on PA-1, in the test on Tov-21-G, with Tov112D and with astro was “inactive” in each case. Besides, the activity, negative = cell killing in [1] (at 45.9 µM (top of the series), tumour line B) is -2.97% (inactive); in test [1] (at 45.9 µM (top of the series), tumour line D), 1.17% (inactive); in test [1] (at 46 µM (top of the series), tumour line A), -12.4% (inactive); in test [1] (setting [4]), 13.2% (inactive).
Regarding `CC1(C)Cc2c(-c3ccccc3)c(-c3ccc(Cl)cc3)c(CC(=O)O)n2C1`, the Potency entry with UISO, in the test with WaGa, with C33A, in the test on CAOV3, with CASKI and with Es-2 was “inactive” throughout. Further, the Potency entry with HeLa, with JEG-3, with OV90, with PA-1, in the test on SKOV3 and with Tov112D was “inactive” throughout.
Regarding `Cn1cnc2c(F)c(Nc3ccc(Br)cc3Cl)c(C(=O)NOCCO)cc21`, the Potency result in the test with UISO, in the test with WaGa, with C33A, with CAOV3, in the test with CASKI and in the test on HeLa was “inactive” each time. Moreover, the Potency entry in the test with Hek293T, in the test on JEG-3, with PA-1, with SKOV3 and with Tov112D was “inactive” throughout. Also, the Potency with OV90 is 1.58 µM (active).
In the case of `Cc1ccc(N(CC2=NCCN2)c2cccc(O)c2)cc1`, the Potency entry in the test on UISO, in the test on WaGa, in the test with C33A, in the test with CAOV3, in the test on CASKI and with Es-2 was “inactive” in each case. For the same compound, the Potency result in the test on HeLa, in the test on Hek293T, in the test with JEG-3, in the test with OV90, in the test with PA-1 and in the test with SKOV3 was “inactive” throughout. The Potency entry with Tov-21-G and in the test on astro was “inactive” throughout.
As to `Cc1cc2c(C(C)C)c(O)c(O)c(C=O)c2c(O)c1-c1c(C)cc2c(C(C)C)c(O)c(O)c(C=O)c2c1O`, the Potency in the test with UISO was 21.1 µM (active); in the test with WaGa, 23.7 µM (active). Also, the Potency result (in the test on CASKI; with Es-2; in the test on JEG-3; in the test on Tov-21-G; in the test on Tov112D; in test [2]) was “inactive” throughout. In [3], the result was inactive.
With `O=C(c1cc(Cc2n[nH]c(=O)c3ccccc23)ccc1F)N1CCN(C(=O)C2CC2)CC1`, the Potency in the test with UISO is 16.6 µM (active). The Potency result in the test with C33A, in the test on CAOV3, in the test on CASKI, in the test on Es-2, with HeLa and with Hek293T was “inactive” each time. The Potency entry in the test on JEG-3, in the test with OV90, in the test on PA-1, in the test with Tov-21-G and in the test on Tov112D was “inactive” each time.
As to `CN1CCN(CCCN2c3ccccc3Sc3ccc(C(F)(F)F)cc32)CC1`, the Potency entry in the test on UISO, with WaGa, in the test on C33A, in the test with HeLa, in the test with JEG-3 and in the test with Tov-21-G was “inactive” throughout. The Potency was 11.2 µM (active) with OV90; 14.1 µM (active) in the test with SKOV3; 2.51 µM (active) in test [1] (tumour line A); 15.8 µM (active) in test [1] (tumour line B); 6.31 µM (active) in [1] (tumour line D); 25.1 µM (active) in the test on astro. The activity, negative = cell killing in [1] (setting [4]) was -24.2% (inactive).
For the compound `CS(=O)(=O)c1ccc(C(=O)Nc2ccc(Cl)c(-c3ccccn3)c2)c(Cl)c1`, the Potency result with UISO, with WaGa, in the test on CAOV3, in the test on CASKI, with Es-2 and in the test with HeLa was “inactive” each time. The Potency entry with Hek293T, with JEG-3, in the test on OV90, with PA-1, in the test on SKOV3 and in the test with Tov-21-G was “inactive” throughout. The Potency entry with Tov112D is “inactive”.
As for `Cn1cc(-c2ccc3nnc(C(F)(F)c4ccc5ncccc5c4)n3n2)cn1`, the Potency result in the test on UISO, in the test with WaGa, in the test with C33A, in the test on CAOV3, in the test on CASKI and in the test on Es-2 was “inactive” throughout. The Potency entry with HeLa, with Hek293T, with JEG-3, with OV90, with PA-1 and in the test on Tov-21-G was “inactive” throughout. The Potency entry in the test on Tov112D was “inactive”.
On to `CC(C)(N)C(=O)N[C@H](COCc1ccccc1)C(=O)N1CCC2(CC1)CN(S(C)(=O)=O)c1ccccc12`, for which the Potency result in the test with UISO, in the test on WaGa, with C33A, in the test with CAOV3, in the test with CASKI and with HeLa was “inactive” each time. For the same compound, the Potency result with JEG-3, in the test on OV90, in the test with PA-1, in the test on Tov-21-G and in the test on Tov112D was “inactive” in each case.
